Assay outcomes: PubChem BioAssay, Sanford-Burnham Center for Chemical Genomics
NadD inh = NadD (S. aureus) enzyme inhibition | purified NadD enzyme, colorimetric absorbance read-out | inhibition, % at 20 µM | 360,000 compounds, 0.78% hits; in the data active = inhibition above about 26%
PfG6PD inh = PfG6PD (Plasmodium falciparum) enzyme inhibition | PfGluPho enzyme, NADPH resazurin-diaphorase fluorescence | inhibition, % at 20 µM | 350,000 compounds, 0.78% hits | AID 504690;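 active = inhibition reaching at least a set limit at 20 µM in the primary screen, cut at about 59% in these data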
H9c2 TAG inh = reduces triacylglycerol accumulation in H9c2 cells. AID 651582. 230,000 compounds, 0.66% hits. Nile Red lipid (TAG) fluorescence; cells loaded with 200 µM oleic acid. inhibition, % at 12.5 µM;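 active = pattern-corrected inhibition of lipid staining of at least 50% with the nuclear-stain viability signal not falling by more than 50%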
APOBEC3A inh = inhibitors of human APOBEC3A DNA deaminase. P31941. recombinant A3A, FAM/TAMRA ssDNA deamination fluorescence. inhibition, % at 20 µM. 330,000 compounds, 0.41% hits;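 active = at least 40% inhibition at 20 µM here, with at most 30% in a related deaminase screen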
Target sequence (P31941 whole entry, looked up): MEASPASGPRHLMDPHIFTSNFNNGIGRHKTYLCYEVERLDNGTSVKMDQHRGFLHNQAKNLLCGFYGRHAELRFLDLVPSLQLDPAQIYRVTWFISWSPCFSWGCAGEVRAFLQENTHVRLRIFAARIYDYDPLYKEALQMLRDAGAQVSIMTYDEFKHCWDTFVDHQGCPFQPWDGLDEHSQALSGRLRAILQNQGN
APOBEC3G inh = blocks human APOBEC3G single-stranded DNA deamination; inhibition, % at 20 µM; 330,000 compounds, 0.28% hits; recombinant A3G, ssDNA deamination FAM/TAMRA fluorescence; Q9HC16;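 active = inhibition of at least 40% at 20 µM, with no more than 30% in the related APOBEC3A deaminase screen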
Target sequence (Q9HC16 whole entry, looked up): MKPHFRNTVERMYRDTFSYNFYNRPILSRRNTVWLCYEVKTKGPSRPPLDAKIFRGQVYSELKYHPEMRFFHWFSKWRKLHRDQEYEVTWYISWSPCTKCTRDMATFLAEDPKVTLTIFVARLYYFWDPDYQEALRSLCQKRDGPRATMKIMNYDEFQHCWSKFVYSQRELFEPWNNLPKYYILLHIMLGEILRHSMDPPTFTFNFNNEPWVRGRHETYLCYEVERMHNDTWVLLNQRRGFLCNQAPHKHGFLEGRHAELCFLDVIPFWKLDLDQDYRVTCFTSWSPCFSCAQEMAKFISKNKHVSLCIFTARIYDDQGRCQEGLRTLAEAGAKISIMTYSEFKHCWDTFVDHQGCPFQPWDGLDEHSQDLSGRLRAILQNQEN
H9c2 protect = myocardial damage modulation in H9c2 cells; H9c2 cardiomyocytes, H2O2 injury protection, ATPLite, 2 h; 360,000 compounds, 0.63% hits; protection from H2O2 cell death, % at 20 µM;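 active = compounds giving at least 50% protection of heart cells from peroxide-induced death in the single-dose screen, raw or plate-pattern-corrected value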
A3A conf = confirmation of human APOBEC3A DNA deaminase inhibitors; shares compounds with APOBEC3A inh; recombinant A3A, ssDNA deaminase UDG fluorescence assay; inhibition, % at 20 µM; 1,400 compounds, 63% hits; AID 493151;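 active = inhibition reaching a set limit, 80% of the first screen's cutoff, at 20 µM in any replicate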
UDG ctr A3A = counter-screen for APOBEC3A inhibitors: UDG; 1,000 tested, under 10 active; shares compounds with APOBEC3A inh; AID 504714; inhibition, % at 20 µM; UDG counterscreen, FAM/TAMRA uracil oligo fluorescence; call rule not given here
Each line names hits and unclear results; the compound was inactive in the other large screens (follow-up assays come after a bar, where shown). A selection: hits, their analogues and other compounds. The true share with any hit is near 2.9%.

CSc1cccc(NC(=O)CN(C2CCCCC2)S(C)(=O)=O)c1	APOBEC3A inh 65 | A3A conf inactive | UDG ctr A3A inactive
COc1cc(OC)cc(-c2nnc(SCC(=O)N(C(C)C)C(C)C)o2)c1	APOBEC3A inh 90 (no result: H9c2 TAG inh) | A3A conf inactive | UDG ctr A3A inactive
O=C(c1nn2c(C(F)(F)F)cc(-c3cccs3)nc2c1Br)N1CCCc2ccccc21	none (no result: H9c2 TAG inh)
O=C(COc1ccccc1/C=C1/NC(=O)NC1=O)Nc1ccccc1	APOBEC3A inh 46 (no result: H9c2 TAG inh) | A3A conf 68 | UDG ctr A3A inactive
CCOc1cc(C2C3=C(CC(C)(C)CC3=O)N(CCOC)C3=C2C(=O)CC(C)(C)C3)ccc1OC	APOBEC3A inh 49 (no result: H9c2 TAG inh) | A3A conf inactive
Cc1ccc(S(=O)(=O)N(C)C)cc1NC(=O)c1cc(-c2ccco2)nc2ccccc12	none
CCOC(=O)CN1C(=O)S/C(=C\c2ccc(-c3ccc(C(=O)O)c(Cl)c3)o2)C1=O	APOBEC3A inh 58 | A3A conf 40 | UDG ctr A3A inactive
CC12CC3(C)CC(C)(C1)CC(C(=O)NCC(=O)O)(C2)C3	APOBEC3A inh 49.9 | A3A conf inactive | UDG ctr A3A inactive
CCN1CCN(S(=O)(=O)c2ccc(Cl)c(C(=O)Nc3cc(Cl)ccc3N3CCOCC3)c2)CC1	APOBEC3A inh 54.0 (no result: H9c2 TAG inh) | A3A conf 58.3 | UDG ctr A3A inactive
CCc1ccc(C(=O)C(C)OC(=O)Cc2n[nH]c(=O)c3ccccc23)cc1 (stereo not drawn)	none
CCCc1n(CC(O)COCc2ccccc2)c2ccccc2[n+]1C (stereo not drawn)	APOBEC3A inh 58 | A3A conf 69 | UDG ctr A3A inactive
Cn1nc(-c2ccccc2)nc1-c1ccccc1	none
CCCc1nc2oc3c(Cl)ncnc3c2c2c1CCCC2	none
COc1cccc(C(=O)N/N=C/c2ccc(Oc3ccc([N+](=O)[O-])cn3)c(OC)c2)c1	APOBEC3A inh 59 (no result: H9c2 TAG inh) | A3A conf 62 | UDG ctr A3A inactive
Cc1ccc2c(c1)C1CN(C)CCC1N2C(=O)COc1ccccc1F (stereo not drawn)	none
CCCn1cnc2c(=S)nc(N)[nH]c21	none
C[n+]1cc(-c2ccccc2)n2c1CCCCC2	APOBEC3A inh 53 (no result: H9c2 TAG inh) | A3A conf 67 | UDG ctr A3A inactive
CN(C(=O)c1cc(-c2ccccc2)on1)C1CCCCC1	none (no result: H9c2 TAG inh)
Cc1ccc(NC(=O)c2cc(-n3cnnc3)ccc2Cl)cc1	none (no result: H9c2 TAG inh)
CCOc1ccc(S(=O)(=O)N2CCN(C(=O)CN3C(=O)NC4(CCCC4)C3=O)CC2)cc1	APOBEC3A inh 41 | A3A conf 36 | UDG ctr A3A inactive
COc1ccc(NC(C)=O)cc1NC(=O)C1CCN(C(=O)Nc2ccccc2)CC1	none
CC1CCCC(NC(=O)NC(=O)COC(=O)c2ccc(O)cc2O)C1C (stereo not drawn)	APOBEC3A inh 85 | A3A conf 33 | UDG ctr A3A inactive
CCc1ccc(-c2nc(CS(=O)CC(=O)NCc3ccco3)c(C)o2)cc1 (stereo not drawn)	none (no result: H9c2 TAG inh)
C[N+]1(C2CCC3CCCC2C3O)CCCC1 (stereo not drawn)	APOBEC3A inh 59 (no result: H9c2 TAG inh) | A3A conf 74 | UDG ctr A3A inactive
CCC(=O)Nc1c2c(nn1-c1ccc(F)cc1)CS(=O)(=O)C2	none (no result: H9c2 TAG inh)
CC1CCN(C(=O)c2ncn(C)c2C(=O)N2CCC(C)CC2)CC1	APOBEC3A inh 55 | A3A conf 69 | UDG ctr A3A inactive
NC(=S)Nn1c(-c2ccccc2)nc2ccccc2c1=O	APOBEC3A inh 42 (no result: H9c2 TAG inh) | A3A conf inactive | UDG ctr A3A inactive
CCN1C(N(C)CCc2cccs2)=N[C@@H](c2ccccc2)C(C(=O)OC)=C1C	APOBEC3A inh 52 | A3A conf 52 | UDG ctr A3A inactive
COC1CC(=O)C2OC(c3ccccc3)OCC2O1 (stereo not drawn)	none (no result: APOBEC3A inh, APOBEC3G inh)
O=c1oc(=O)c2ccccc2c2ccccc12	none (no result: APOBEC3A inh, APOBEC3G inh)
COc1ccc(C2C(C#N)=C(C)NC3=C2C(=O)c2ccccc23)cc1 (stereo not drawn)	none (no result: H9c2 TAG inh)
CCOc1ccc2c(c1)[N+](C)(C)C(C)(C)C=C2C	APOBEC3A inh 78 (no result: H9c2 TAG inh) | A3A conf 70 | UDG ctr A3A inactive
CSCCOC(=O)c1[nH]c2c(c1C)C(=O)CC(c1ccco1)C2 (stereo not drawn)	H9c2 TAG inh 56, APOBEC3A inh 44 | A3A conf 39 | UDG ctr A3A inactive
Cc1nc(N2CCN(S(=O)(=O)c3ccccc3)CC2)c2c3c(sc2n1)CC(C)CC3 (stereo not drawn)	none (no result: H9c2 TAG inh, APOBEC3A inh, APOBEC3G inh)
COc1cc(/C=C/CNC[C@H]2O[C@@H](n3cnc4c(=O)[nH]c(N)nc43)[C@H](O)[C@@H]2O)ccc1O	none (no result: PfG6PD inh, H9c2 TAG inh, APOBEC3A inh, APOBEC3G inh)
COc1ccc(C(CC(=O)N2CCOCC2)c2c(OC)cc(OC)c3c(-c4ccccc4)cc(=O)oc23)cc1 (stereo not drawn)	APOBEC3A inh 60 | A3A conf 48 | UDG ctr A3A inactive
CC(C)Oc1cccc(C(=O)Nc2nnc([C@@H]3C[C@H](O)[C@@H](CO)O3)s2)c1	none (no result: PfG6PD inh, APOBEC3A inh, APOBEC3G inh)
O=C(CN(Cc1ccccc1)C(=O)c1ccco1)NCc1ccc(F)cc1	none
CC1=CC(C)(C)[N+](C)=CN1c1ccccc1	APOBEC3A inh 57.4 (no result: H9c2 TAG inh) | A3A conf 70.4 | UDG ctr A3A inactive
CNCc1cc(C)n(-c2cc(S(=O)(=O)N3CCOCC3)ccc2N2CCCC2)c1C	none (no result: APOBEC3A inh, APOBEC3G inh)
Cc1ccc(OCC(=O)N/N=C/c2cn(C)c3ccccc23)cc1	none
CC(=O)Nc1ccc(NC(=O)C2CC(=O)N(Cc3ccco3)C2)cc1 (stereo not drawn)	APOBEC3A inh 47 | A3A conf inactive | UDG ctr A3A inactive
O=C(Nc1ncc(Cc2ccc(C(F)(F)F)cc2)s1)c1ccc(-c2cccc([N+](=O)[O-])c2)o1	none
NC(=O)c1ccc(NC(=O)C#Cc2ccccc2)cc1	none (no result: H9c2 TAG inh)
COc1cccc(NC(=O)c2ccc[n+](C)c2)c1	APOBEC3A inh 77 (no result: H9c2 TAG inh) | A3A conf 75 | UDG ctr A3A inactive
CCOC(=O)C1CCN(C(=O)c2[nH]c(C(F)(F)F)nc2-c2ccccc2)CC1	none (no result: PfG6PD inh, H9c2 TAG inh, APOBEC3A inh, APOBEC3G inh)
CCOc1cc(/C=C(\C#N)C(=O)NCC2CCCO2)ccc1OCC(N)=O (stereo not drawn)	APOBEC3A inh 51 | A3A conf 43 | UDG ctr A3A inactive
CCn1c(C)cc(/C=C2\NC(=O)N(CC(=O)Nc3ccc(F)cc3)C2=O)c1C	APOBEC3A inh 66 | A3A conf 74 | UDG ctr A3A inactive
Cn1c(=O)c(C(=O)Nc2ccccc2S(N)(=O)=O)c(O)c2ccccc21	none
c1ccc(CCNc2nc(-c3ccncc3)nc3ccccc23)cc1	none
CCOC(=O)c1nn(-c2ccc(Cl)cc2)c(C)cc1=O	none (no result: H9c2 TAG inh)
CCC1CCCCN1C(=O)COc1ccccc1NC(C)=O (stereo not drawn)	APOBEC3A inh 41 | A3A conf inactive
C/C(CCc1ccccc1)=N\NC(=O)c1ccccc1[N+](=O)[O-]	none (no result: H9c2 TAG inh)
